From publication PMC7862700, “An all-to-all approach to the identification of sequence-specific readers for epigenetic DNA modifications on cytosine” come the findings set out here.

Common to all, as to test: DAPPL (digital affinity profiling via proximity ligation, sequencing); 10 mM Tris-HCl pH 7.5, 50 mM NaCl, 1 mM DTT, 4% glycerol, room temperature, 30 min; GST-TFs on glutathione beads, 16-mer random dsDNA library, 0.1% formaldehyde crosslink after washing; high values mean tight binding
Common to all, as to settings: protein: recombinant; tags: N-terminal GST; dsDNA, one strand shown

The target in one assay is T1, FLI1 (Homo sapiens, UniProt Q01543 1-452).
T1 sequence: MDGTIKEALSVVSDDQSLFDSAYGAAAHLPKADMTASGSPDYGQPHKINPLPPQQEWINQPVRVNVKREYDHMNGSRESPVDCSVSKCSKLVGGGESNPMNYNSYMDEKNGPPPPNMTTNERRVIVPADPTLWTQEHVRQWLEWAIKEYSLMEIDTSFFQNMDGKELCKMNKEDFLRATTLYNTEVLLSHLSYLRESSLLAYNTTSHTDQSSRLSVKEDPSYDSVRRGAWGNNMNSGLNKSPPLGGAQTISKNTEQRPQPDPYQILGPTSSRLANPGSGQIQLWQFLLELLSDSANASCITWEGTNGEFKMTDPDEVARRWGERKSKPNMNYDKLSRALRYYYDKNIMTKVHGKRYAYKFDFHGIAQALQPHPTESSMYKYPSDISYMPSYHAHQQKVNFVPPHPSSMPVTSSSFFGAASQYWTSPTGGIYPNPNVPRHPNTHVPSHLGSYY
The gist of the method:
(§1)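 In yeast, human transcription factors were expressed with a GST fusion, then pulled down on glutathione beads and given DNA barcodes. Pooled with a tag-only sample, they were exposed to 200 nmole of a 16-mer random double-stranded DNA library (Tris/NaCl/DTT/glycerol buffer, room temperature, 30 min), washed, crosslinked with 0.1% formaldehyde, proximity-ligated using BsaI/T4 ligase for 1 h at 37 °C, PCR-amplified and read on an Illumina NextSeq500. Each hexamer's frequency of reads for a factor, divided by the matching frequency for the tag-only sample, gives the binding signal.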

The target of the next assay is T2, ELK1 (Homo sapiens, UniProt P19419 1-428).
T2 sequence: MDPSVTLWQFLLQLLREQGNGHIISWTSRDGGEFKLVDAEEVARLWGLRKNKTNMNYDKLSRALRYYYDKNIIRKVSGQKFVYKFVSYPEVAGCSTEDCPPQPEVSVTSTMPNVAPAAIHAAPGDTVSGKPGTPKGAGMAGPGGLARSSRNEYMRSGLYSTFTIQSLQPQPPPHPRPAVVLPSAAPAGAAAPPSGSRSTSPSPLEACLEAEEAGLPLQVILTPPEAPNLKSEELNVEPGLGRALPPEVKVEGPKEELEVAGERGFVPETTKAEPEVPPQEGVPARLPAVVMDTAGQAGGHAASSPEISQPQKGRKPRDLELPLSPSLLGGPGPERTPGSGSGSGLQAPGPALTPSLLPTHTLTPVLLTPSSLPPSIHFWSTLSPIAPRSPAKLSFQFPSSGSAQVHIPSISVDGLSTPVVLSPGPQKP
The gist of the method:
as §1

The next assay has as its target T3, GABPA (Homo sapiens, UniProt Q06546 1-454).
T3 sequence: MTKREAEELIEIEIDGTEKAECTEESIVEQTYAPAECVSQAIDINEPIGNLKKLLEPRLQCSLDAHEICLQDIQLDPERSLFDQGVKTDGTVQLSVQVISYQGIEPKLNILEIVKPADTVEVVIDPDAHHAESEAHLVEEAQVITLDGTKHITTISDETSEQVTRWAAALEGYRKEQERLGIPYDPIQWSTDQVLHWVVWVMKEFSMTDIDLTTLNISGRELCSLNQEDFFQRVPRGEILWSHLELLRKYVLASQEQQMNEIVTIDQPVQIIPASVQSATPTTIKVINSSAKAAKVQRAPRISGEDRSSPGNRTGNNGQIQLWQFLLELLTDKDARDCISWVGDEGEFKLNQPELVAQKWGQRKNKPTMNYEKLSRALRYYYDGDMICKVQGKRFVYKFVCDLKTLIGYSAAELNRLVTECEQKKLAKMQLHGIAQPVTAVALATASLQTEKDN
The procedure, abridged:
as §1

A further assay deals with T4, ERG (Homo sapiens, UniProt P11308 1-479).
T4 sequence: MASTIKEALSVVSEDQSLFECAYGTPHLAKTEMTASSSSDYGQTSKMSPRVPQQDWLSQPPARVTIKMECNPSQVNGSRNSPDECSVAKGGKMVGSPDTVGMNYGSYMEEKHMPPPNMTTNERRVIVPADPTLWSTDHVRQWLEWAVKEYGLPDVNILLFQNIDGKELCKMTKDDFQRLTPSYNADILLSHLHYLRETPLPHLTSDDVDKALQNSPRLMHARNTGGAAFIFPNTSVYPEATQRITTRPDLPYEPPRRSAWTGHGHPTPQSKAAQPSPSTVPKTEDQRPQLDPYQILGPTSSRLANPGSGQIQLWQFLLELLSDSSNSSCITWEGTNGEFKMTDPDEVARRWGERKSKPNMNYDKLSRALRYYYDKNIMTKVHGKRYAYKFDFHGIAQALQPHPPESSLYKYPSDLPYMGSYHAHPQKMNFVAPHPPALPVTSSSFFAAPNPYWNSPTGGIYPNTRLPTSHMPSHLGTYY
The gist of the method: as §1

In a further assay the target is ELF1 (Homo sapiens, UniProt P32519 1-619). The procedure, abridged: as §1
Sequence of ELF1 (P32519 whole entry): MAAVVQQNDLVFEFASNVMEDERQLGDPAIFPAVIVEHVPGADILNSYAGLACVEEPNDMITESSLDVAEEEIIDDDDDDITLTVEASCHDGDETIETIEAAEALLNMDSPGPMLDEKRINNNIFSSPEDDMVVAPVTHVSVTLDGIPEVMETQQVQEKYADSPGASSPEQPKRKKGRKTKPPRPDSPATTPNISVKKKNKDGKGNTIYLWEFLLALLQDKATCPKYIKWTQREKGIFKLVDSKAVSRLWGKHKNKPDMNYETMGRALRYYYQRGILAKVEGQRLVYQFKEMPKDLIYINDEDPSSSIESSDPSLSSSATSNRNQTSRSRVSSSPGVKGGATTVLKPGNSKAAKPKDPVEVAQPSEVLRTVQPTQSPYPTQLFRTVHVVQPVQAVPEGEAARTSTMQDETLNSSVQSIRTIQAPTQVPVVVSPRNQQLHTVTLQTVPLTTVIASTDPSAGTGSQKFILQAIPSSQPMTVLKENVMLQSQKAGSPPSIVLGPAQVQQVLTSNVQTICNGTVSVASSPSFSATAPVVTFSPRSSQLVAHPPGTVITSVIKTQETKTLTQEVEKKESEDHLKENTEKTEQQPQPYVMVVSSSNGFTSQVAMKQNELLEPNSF
The next assay deals with T5, EHF (Homo sapiens, UniProt Q9NZC4 1-300).
T5 sequence: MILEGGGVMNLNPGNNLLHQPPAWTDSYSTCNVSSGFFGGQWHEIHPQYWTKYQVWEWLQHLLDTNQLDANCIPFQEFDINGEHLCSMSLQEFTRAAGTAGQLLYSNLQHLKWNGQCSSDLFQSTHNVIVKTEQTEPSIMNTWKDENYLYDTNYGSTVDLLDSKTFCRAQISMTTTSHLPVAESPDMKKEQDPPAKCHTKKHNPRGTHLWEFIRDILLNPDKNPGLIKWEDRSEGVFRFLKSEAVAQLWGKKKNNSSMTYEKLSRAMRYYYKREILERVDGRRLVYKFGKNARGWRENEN
The gist of the method:
as §1

A further assay has as its target SPI1 (Homo sapiens, UniProt P17947 1-270). The gist of the method:
as §1

Another assay addresses SPIB (Homo sapiens, UniProt Q01892 1-262). The procedure, abridged:
as §1

For a further assay, the target named is T6, ELK3 (Homo sapiens, UniProt P41970 1-407).
T6 sequence: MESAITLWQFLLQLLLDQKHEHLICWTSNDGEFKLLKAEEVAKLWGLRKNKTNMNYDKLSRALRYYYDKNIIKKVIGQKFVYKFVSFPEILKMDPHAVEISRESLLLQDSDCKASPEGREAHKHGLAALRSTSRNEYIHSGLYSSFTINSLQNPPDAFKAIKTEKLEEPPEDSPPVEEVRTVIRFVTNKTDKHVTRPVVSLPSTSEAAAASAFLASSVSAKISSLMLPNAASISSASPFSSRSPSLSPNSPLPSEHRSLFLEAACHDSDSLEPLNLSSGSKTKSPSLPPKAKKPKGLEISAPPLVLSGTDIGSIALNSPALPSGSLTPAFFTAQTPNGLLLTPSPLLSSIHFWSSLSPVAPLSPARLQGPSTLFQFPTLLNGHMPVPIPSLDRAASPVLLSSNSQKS
The procedure, abridged:
as §1

Sequence of SPIB (Q01892 whole entry): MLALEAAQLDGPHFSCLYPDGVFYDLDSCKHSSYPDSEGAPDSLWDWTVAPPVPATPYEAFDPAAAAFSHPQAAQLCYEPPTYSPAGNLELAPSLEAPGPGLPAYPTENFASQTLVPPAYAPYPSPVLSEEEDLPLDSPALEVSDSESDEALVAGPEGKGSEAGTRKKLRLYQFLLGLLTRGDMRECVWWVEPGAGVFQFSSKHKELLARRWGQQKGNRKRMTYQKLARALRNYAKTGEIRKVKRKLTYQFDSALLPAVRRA

As to ATAAAT, the binding signal with FLI1 is 1.14 fold enrichment (6-mer frequency, TF over GST control); with ELK1, 1.15 fold enrichment (6-mer frequency, TF over GST control); with GABPA, 1.15 fold enrichment (6-mer frequency, TF over GST control); with ERG it was 1.15 fold enrichment (6-mer frequency, TF over GST control); with ELF1 it was 1.15 fold enrichment (6-mer frequency, TF over GST control); in the assay with EHF, 1.14 fold enrichment (6-mer frequency, TF over GST control). The binding signal with SPI1 is 1.2 fold enrichment (6-mer frequency, TF over GST control); in the assay with SPIB it was 1.23 fold enrichment (6-mer frequency, TF over GST control); with ELK3 it was 1.22 fold enrichment (6-mer frequency, TF over GST control).
TCATTT: the binding signal in the assay with FLI1 is 1.36 fold enrichment (6-mer frequency, TF over GST control); with ELK1 it was 1.33 fold enrichment (6-mer frequency, TF over GST control); with GABPA, 1.19 fold enrichment (6-mer frequency, TF over GST control); with ERG, 1.35 fold enrichment (6-mer frequency, TF over GST control); with ELF1, 1.25 fold enrichment (6-mer frequency, TF over GST control); with EHF, 1.36 fold enrichment (6-mer frequency, TF over GST control). In addition, the binding signal was 1.5 fold enrichment (6-mer frequency, TF over GST control) with SPI1; 1.34 fold enrichment (6-mer frequency, TF over GST control) in the assay with SPIB; 1.16 fold enrichment (6-mer frequency, TF over GST control) with ELK3.
Consider CGACTC, for which the binding signal with FLI1 is 1.37 fold enrichment (6-mer frequency, TF over GST control); with ELK1, 1.42 fold enrichment (6-mer frequency, TF over GST control); with GABPA, 1.53 fold enrichment (6-mer frequency, TF over GST control); in the assay with ERG, 1.39 fold enrichment (6-mer frequency, TF over GST control); in the assay with ELF1 it was 1.45 fold enrichment (6-mer frequency, TF over GST control); with EHF it was 1.43 fold enrichment (6-mer frequency, TF over GST control). Also, the binding signal with SPI1 was 1.35 fold enrichment (6-mer frequency, TF over GST control); in the assay with SPIB, 1.56 fold enrichment (6-mer frequency, TF over GST control); in the assay with ELK3 it was 1.43 fold enrichment (6-mer frequency, TF over GST control).
In the case of ATTATT, the binding signal was 1.14 fold enrichment (6-mer frequency, TF over GST control) with FLI1; 1.17 fold enrichment (6-mer frequency, TF over GST control) with ELK1; 1.1 fold enrichment (6-mer frequency, TF over GST control) in the assay with GABPA; 1.17 fold enrichment (6-mer frequency, TF over GST control) with ERG; 1.13 fold enrichment (6-mer frequency, TF over GST control) with ELF1; 1.16 fold enrichment (6-mer frequency, TF over GST control) in the assay with EHF. Moreover, the binding signal with SPI1 was 1.02 fold enrichment (6-mer frequency, TF over GST control); in the assay with SPIB, 1.12 fold enrichment (6-mer frequency, TF over GST control); in the assay with ELK3, 1.14 fold enrichment (6-mer frequency, TF over GST control).
As for ATGACG, the binding signal is 1.28 fold enrichment (6-mer frequency, TF over GST control) with FLI1; 1.44 fold enrichment (6-mer frequency, TF over GST control) with ELK1; 1.37 fold enrichment (6-mer frequency, TF over GST control) with GABPA; 1.29 fold enrichment (6-mer frequency, TF over GST control) in the assay with ERG; 1.34 fold enrichment (6-mer frequency, TF over GST control) with ELF1; 1.21 fold enrichment (6-mer frequency, TF over GST control) with EHF. For the same sequence, the binding signal in the assay with SPI1 was 1.32 fold enrichment (6-mer frequency, TF over GST control); with SPIB, 1.43 fold enrichment (6-mer frequency, TF over GST control); in the assay with ELK3, 1.39 fold enrichment (6-mer frequency, TF over GST control).
As to TCTATC, the binding signal with FLI1 is 1.25 fold enrichment (6-mer frequency, TF over GST control); with ELK1, 1.27 fold enrichment (6-mer frequency, TF over GST control); with GABPA it was 1.21 fold enrichment (6-mer frequency, TF over GST control); with ERG, 1.21 fold enrichment (6-mer frequency, TF over GST control); with ELF1, 1.25 fold enrichment (6-mer frequency, TF over GST control); with EHF, 1.19 fold enrichment (6-mer frequency, TF over GST control). The binding signal was 1.22 fold enrichment (6-mer frequency, TF over GST control) with SPI1; 1.17 fold enrichment (6-mer frequency, TF over GST control) in the assay with SPIB; 1.37 fold enrichment (6-mer frequency, TF over GST control) with ELK3.
As for CTCTCA, the binding signal was 1.49 fold enrichment (6-mer frequency, TF over GST control) in the assay with FLI1; 1.47 fold enrichment (6-mer frequency, TF over GST control) with ELK1; 1.52 fold enrichment (6-mer frequency, TF over GST control) with GABPA; 1.36 fold enrichment (6-mer frequency, TF over GST control) with ERG; 1.38 fold enrichment (6-mer frequency, TF over GST control) in the assay with ELF1; 1.36 fold enrichment (6-mer frequency, TF over GST control) in the assay with EHF. Further, the binding signal was 1.38 fold enrichment (6-mer frequency, TF over GST control) in the assay with SPI1; 1.44 fold enrichment (6-mer frequency, TF over GST control) in the assay with SPIB; 1.57 fold enrichment (6-mer frequency, TF over GST control) with ELK3.
